Screening results as filed in PubChem BioAssay.
Compounds with a hit are over-represented: about 19% of the library has one in this group of screens.
HT1080NT lethal: qHTS for induction of synthetic lethality in tumor cells producing 2HG: qHTS for the HT-1080-NT fibrosarcoma cell line; 360,000 tested, 1.6% active; Potency, µM (titrated, usually from 46.1 µM), for inactives: top-dose activity, negative = less viability, hits mostly cytotoxic; HT-1080-NT fibrosarcoma viability, CellTiter-Glo ATP luminescence, 48 h;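 note: NT is the 2HG producing partner of a matched IDH1 knockdown line; potency is the fitted concentration of half-maximal effect; 0% = DMSO-treated cells and -100% = media-only wells without cells; nearly all actives have a fitted effect of over 55% in size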
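Read-out is CellTiter-Glo luminescence after 10 minutes at room temperature, following 48 hours' compound treatment of HT-1080-NT cells (750 cells/well, RPMI, 5% FBS, 37 degrees C).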
HT1080 IDH1KD tx: qHTS for induction of synthetic lethality in tumor cells producing 2HG: qHTS for the HT-1080-IDH1KD cell line. Potency, µM (top dose mostly 46.1 µM), for the others: at the top dose activity, negative = toxicity, actives largely listed as cytotoxic. HT-1080 IDH1 knockdown viability, ATP luminescence, 48 h. 360,000 tested, 2% active;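 note: potency is the fitted concentration of half-maximal effect; 0% = DMSO wells and -100% = cell-free medium wells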
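% activity derives from luminescence (CellTiter-Glo), normalised to DMSO and no-cell wells. HT-1080-IDH1KD cells, 750/well, had 48 h compound exposure at 37 °C.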
TDP1 cell CPT: qHTS for Inhibitors of human tyrosyl-DNA phosphodiesterase 1 (TDP1): qHTS in cells in presence of CPT | Potency, µM (titrated, usually from 46.2 µM), inactives show at the top dose activity change, negative = growth inhibition, actives largely listed as inhibitors | chicken DT40 Tdp1-/-;hTDP1 cells + 20 nM CPT, ATP luminescence, 48 h | 420,000 tested, 12% active; note: potency is the fitted concentration of half-maximal effect; nearly all actives have a fitted effect of over 55% in size
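Chicken DT40 Tdp1-/- cells stably complemented with human TDP1 were seeded at 400 cells/well in medium containing 20 nM camptothecin, exposed to pin-transferred compounds, and grown at 37 °C for at least 48 hr. Viability was read as ATP luminescence.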
TDP1 cell noCPT: qHTS for Inhibitors of human tyrosyl-DNA phosphodiesterase 1 (TDP1): qHTS in cells in absence of CPT | Potency, µM (top dose mostly 46.2 µM), for the others: at the top dose activity change, negative = growth inhibition, actives largely listed as inhibitors | DT40 Tdp1-/- hTDP1 cells, no CPT, ATP luminescence, 48 h | 420,000 tested, 15% active; note: potency is the fitted concentration of half-maximal effect; nearly all actives have a fitted effect of over 55% in size
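Growth of hTDP1-complemented DT40 Tdp1-knockout cells is measured by ATP luminescence after at least 48 hr compound exposure at 37 °C, with DMSO substituting for the 20 nM CPT used in the parallel screen.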
IL-1B inflam inh: qHTS for Inhibitors of Inflammasome Signaling: IL-1-beta AlphaLISA Primary Screen. THP-1 LPS/ATP IL-1B secretion, AlphaLISA, 16 h; hits give low values. activity change, % at 57.5 µM. 360,000 tested, 4.7% active. AID 743279, 2014; in the data active = activity change below about -50%; inconclusive = mostly about -30% to -49%
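Secreted IL-1B measured by AlphaLISA bead assay after 16 h compound exposure of THP-1 cells; compounds (final up to 57.5 uM) added 1 h before LPS (250 ng/mL) and ATP (1.25 mM) stimulation; lower signal means less secretion.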
Numbers without * were called inactive; ? = inconclusive; . = no result shown; [ ] = another dose, or the depositor's remark. Unless noted, calls come from the whole dose curve; as a rule, active = well fitted curve in the direction sought with a large enough effect; inconclusive = small, poorly fitted or top-dose-only effect, or another doubt; inactive = no such curve, though single readings can be large; an effect the other way counts as inactive or inconclusive. Unless noted, % is set by controls: 0 for no effect and ±100 for the full control effect.

SMILES | HT1080NT lethal | HT1080 IDH1KD tx | TDP1 cell CPT | TDP1 cell noCPT | IL-1B inflam inh
C(=C\c1ccccc1)/CSc1nnc(-c2cccnc2)o1 | 6% | 8% | 6% | -13% | -11
Cc1ccc(CNC(=O)C2CCCN(c3ncnc4onc(-c5ccc(F)cc5)c34)C2)cc1 (configuration not stated) | . | . | ? | 18µM* | .
C/C(=N\NC(=O)c1cccc(O)c1)c1cccc(NC(=O)c2ccc(F)cc2)c1 | 0% | -2% | 10µM* | ? | -28
O=C(Nc1ccccc1)c1cc([N+](=O)[O-])ccc1N1CCCCC1 | -9% | -28% | ? | ? | 45
CCCCOc1ccc(C(=O)NCCS(=O)(=O)N2CCN(c3ccccc3OC)CC2)cc1 | . | . | 5.8µM* | 7.3µM* | .
OCCOCCn1c(CCNc2nc(-c3ccc(Cl)cc3)cs2)nc2cc(Cl)c(Cl)cc21 | -15% | -20% | ? | ? | -16
CCOc1ccc(S(=O)(=O)NN=C(C)c2cccnc2)cc1 | -3% | 2% | -1% | 19% | 7
Cc1ccc(S(=O)(=O)Nc2cccc(-c3ccc4nncn4n3)c2)cc1 | 4.6µM* | 3.3µM* | 1.8µM* | 2.3µM* | 24
COc1cccc(/C=N/Nc2cc(N3CCOCC3)ncn2)c1O | ? | 5.8µM* | 5.8µM* | 6.5µM* | -90*
O=C(c1ccco1)N1CCN(C(c2ccccc2Cl)c2nnnn2Cc2ccco2)CC1 (configuration not stated) | -4% | -7% | 16µM* | ? | -2
CN(Cc1ccccc1)c1nccn2ccnc12 | -6% | -12% | ? | ? | 41
C=CCn1cc(C(=O)NCCOC)c(=O)c2cc(S(=O)(=O)N3CCCCCC3)ccc21 | -22% | -26% | ? | ? | -17
CC(=O)Nc1ccc(/C=C/C(=O)c2ccc(-n3nncc3-c3ccccc3)cc2)cc1 | . | . | 5.6µM* | 10µM* | .
CC(=O)c1ccc(OCC(=O)NCC2(N3CCCCC3)CCCCC2)cc1 | 8% | 4% | 6% | 18% | -6
Cc1ccc2nc(-c3ccncc3)c(Nc3ccc(C(C)C)cc3)n2c1 | . | . | 6.5µM* | 7.3µM* | .
CCOC(=O)c1c(S(=O)(=O)N2CCCC(C(=O)N3CCN(c4cc(C)ccc4C)CC3)C2)c(C)n(C)c1C (configuration not stated) | . | . | 8.2µM* | 9.2µM* | .
COc1ccc(CN2C(=O)C(CC(=O)NCCc3ccccn3)CC(C(=O)N(C)C)=C2C)cc1 (configuration not stated) | 3% | 0% | 25% | -18% | 3
O=C(CSc1ccccc1)NCCCc1ccccc1 | 0% | 1% | 2% | -13% | 3
CCCn1c(SCc2nc(-c3ccc(OC)cc3OC)no2)nnc1-c1ccc(Cl)cc1 | . | . | 21µM* | 26µM* | .
COc1ccc(C)cc1NC(=O)c1ccc2c(c1)OCO2 | -7% | -4% | -12% | -25% | 2
O=C(OCCN1CCCCC1)c1ccccc1Cl | -1% | 1% | -20% | 5% | 26
O=C(NCc1ccc(F)cc1)c1cc(C2CCCCN2C(=O)c2ccccc2)on1 (configuration not stated) | -19% | -3% | ? | ? | -2
CCOC(=O)c1sc2ncnc(N3CCN(C(=O)OCC)CC3)c2c1C | -3% | -5% | 15µM* | ? | ?
CCOc1ccc(NC(=O)NCc2c(-n3cccc3)sc3c2CCCC3)cc1 | . | . | -4% | -15% | .
CC(C)S(=O)(=O)c1csc(C(=O)NN)c1Cl | 4% | -3% | 2% | -8% | 1
